Results: PubChem BioAssay (Tox21)
Calls of active or inactive are those of the source. Where a call stands in place of a potency, no number is given. Calls come from the whole dose curve.

Target: Acetylcholinesterase (Homo sapiens) (UniProt P22303)
Experiment: Acetylcholinesterase (AChE) small molecule antagonists: enzyme-based qHTS assay with human liver microsomes (AID 1347399); note: nearly all actives have a fitted effect of over 60% in size
Details: Potency: qHTS inhibition; outcome: qHTS inhibition; series mostly up to 115 µM
How it was run: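 Recombinant human AChE (50 mU/mL in the enzyme mix) and human liver microsomes (0.25 mg/mL final) were preincubated with compound and NADPH (0.25 mg/mL final) for 30 min at 37 C. Acetylthiocholine/DTNB was then added; thiocholine was read colorimetrically after 10 min at room temperature.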

Sequence of Acetylcholinesterase (Homo sapiens) (P22303 whole entry, looked up): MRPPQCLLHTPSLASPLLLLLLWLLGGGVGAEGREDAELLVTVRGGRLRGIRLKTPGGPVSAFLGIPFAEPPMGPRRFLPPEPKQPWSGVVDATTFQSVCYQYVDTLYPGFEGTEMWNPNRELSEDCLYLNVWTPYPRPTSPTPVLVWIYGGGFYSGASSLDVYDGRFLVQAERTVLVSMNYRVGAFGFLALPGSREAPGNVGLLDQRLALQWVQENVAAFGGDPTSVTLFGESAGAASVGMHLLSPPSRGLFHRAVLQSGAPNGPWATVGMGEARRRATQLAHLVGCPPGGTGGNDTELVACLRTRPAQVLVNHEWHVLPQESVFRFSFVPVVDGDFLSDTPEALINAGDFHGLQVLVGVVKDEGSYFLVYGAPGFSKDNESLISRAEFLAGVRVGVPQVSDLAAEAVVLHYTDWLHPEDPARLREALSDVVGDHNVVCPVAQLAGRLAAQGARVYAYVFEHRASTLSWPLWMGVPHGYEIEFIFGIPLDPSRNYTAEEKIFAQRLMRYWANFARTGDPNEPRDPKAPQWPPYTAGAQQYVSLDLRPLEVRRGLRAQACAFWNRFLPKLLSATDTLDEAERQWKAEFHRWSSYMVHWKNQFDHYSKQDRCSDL

How did the Potency turn out when COC(=O)c1cc(Cl)ccc1[N+](=O)[O-] was run?
Its Potency is “inactive”.

With N#CC1(c2ccc(F)cc2)CCC(=O)CC1 as the molecule, how does the Potency read?
Its Potency is “inactive”.

How did the Potency turn out when CC[N+](CC)(CC)CCOc1ccc(/C=C/c2ccccc2)cc1 was run?
The Potency was “inactive”.

How did the Potency turn out when NC(N)=NN=C(/C=C/c1ccc([N+](=O)[O-])o1)/C=C/c1ccc([N+](=O)[O-])o1 was run?
The Potency was “inactive”.

CCOCCOCCOC(C)=O was tested. Which Potency did it give?
The Potency was “inactive”.

Which Potency does the source give for Cc1[nH]c(=O)c(C#N)cc1-c1ccncc1 here?
Its Potency is “inactive”.

How did the Potency turn out when CC(=O)OCC(=O)[C@@]1(O)CC[C@H]2[C@@H]3CCC4=CC(=O)C=C[C@]4(C)[C@@]3(F)[C@@H](O)C[C@@]21C was run?
Its Potency is “inactive”.

Which Potency does the source give for Nc1ccc2c(S(=O)(=O)O)cccc2c1S(=O)(=O)O here?
Its Potency is “inactive”.

How did the Potency turn out when CCOC(=O)c1nc(C(Cl)(Cl)Cl)n(-c2ccc(Cl)cc2Cl)n1 was run?
The Potency was “inactive”.

For CC1=CCCC(C)(C)C12CCC(C)O2 (stereo not given), which Potency is on record?
Its Potency is “inactive”.

For Cc1cccc(O)c1N, which Potency is on record?
The Potency was “inactive”.

For S=c1[nH]c2ccccc2s1, which Potency is on record?
Its Potency is “inactive”.

How did the Potency turn out when CCCCCCCCCCCCCCCCOS(=O)(=O)O was run?
Its Potency is “inactive”.

With CCCCCCCCCCCBr as the molecule, how does the Potency read?
Its Potency is “inactive”.

Which Potency does the source give for O=C1C(O)=C(O)C(=O)C(O)=C1O here?
Its Potency is “inactive”.
